Compounds without any hit were thinned out: in the full panel of roughly 83,000, 20% have a hit.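 Interpretation: 100, growth as untreated; towards 0, rising growth inhibition; 0, no net growth; 0 to -100, cell death. Compounds scoring below 10 were considered active.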 The source made the active and inactive calls.
tested on: CCRF-CEM leukemia; assay: NCI-60 one-dose screen, 48 h (100 = growth as untreated, 0 = no growth, -100 = all killed); settings: 10 µM unless noted

| Compound | growth |
| --- | --- |
| O=C(c1ccccc1)C1OC1C(=O)c1ccccc1 (stereo not drawn) | 12.1% (inactive) |
| CC(C)=CC[C@@H]1CC2(CC=C(C)C)C(=O)C(OC3(C(=O)c4ccccc4)C(=O)C4(CC=C(C)C)C[C@@H](CC=C(C)C)C(C)(C)C(CC=C(C)C)(C4=O)C3=O)(C(=O)c3ccccc3)C(=O)C(CC=C(C)C)(C2=O)C1(C)C (stereo partly drawn) | 3.78% (active) |
| CCCCc1nc(Cl)c(C2CC(c3ccc(S(N)(=O)=O)cc3)=NN2c2ccc(C#N)cc2)[nH]1 (stereo not drawn) | 86.8% (inactive) |
| O=[N+]([O-])c1ccc(N=Nc2c(NNc3ccc([N+](=O)[O-])cn3)cc(S(=O)(=O)O)c3ccccc23)nc1 | 65.1% (inactive) |
| NC(=O)N/N=C\c1ccc([N+](=O)[O-])o1 | 19.9% (inactive) |
| Cc1cc(N)cc(C)c1-c1c(Br)cc(N)cc1Br | 8.42% (active) |
| C=CCCCCOc1cccc(/C=C2\N=C3SCCCN3C2=O)c1 | 121% (inactive) |
| CC(CN1CCN(CC(C)Nc2ccnc3cc(Cl)ccc23)CC1)Nc1ccnc2cc(Cl)ccc12 (stereo not drawn) | 5.14% (active) |
| N/C(=N\OC(=O)c1ccccc1)C(Cc1ccccc1)C(=O)NOC(=O)c1ccccc1 (stereo not drawn) | 9.98% (active) |
| CCSc1cnnc2ccccc12 | 97.2% (inactive) |
| CCN1C(=O)N(CC)C2C1NN=c1s/c(=C\c3ccc(Br)cc3)c(=O)n12 (stereo not drawn) | 11.4% (inactive) |
| OC(COCc1ccccc1)COCc1ccccc1 | 99.5% (inactive) |
| N#CCCn1cnc2c(N)ncnc21 | 96.7% (inactive) |
| CCOC(=O)Nc1ccc2nc(Sc3ccc(Cl)cc3)sc2c1 | 20.2% (inactive) |
| COc1cccc(N2CCN(c3ncnc4cc[nH]c34)CC2)c1 | 60.9% (inactive) |
| CCCCc1nc(Cl)c(C2CC(c3ccc(S(N)(=O)=O)cc3)=NN2c2cc(Cl)cc(Cl)c2)[nH]1 (stereo not drawn) | 26.2% (inactive) |
| CC(C)CC(=O)C(CCc1ccccn1)C(C)C (stereo not drawn) | 97.2% (inactive) |
| CC(C)c1ccc(-c2cnc3nonc3n2)cc1 | 1.81% (active) |
| COc1cc2c(=O)n(CCCN(C)C)c3c4cc[nH]c4ncc3c2cc1OC | 34.5% (inactive) |
| COc1cc(C2CC(c3ccc(C)cc3)=NN2C=O)ccc1Oc1nc2c(c(=O)n(C)c(=O)n2C)n1C (stereo not drawn) | 83.8% (inactive) |
| CC(C)CCSc1nc(-c2ccc(F)cc2)c(C#N)c(N2CCCCC2)n1 | 89.9% (inactive) |
| CCN(CC)CCNC(=O)n1cc(-c2ccncc2)c(-c2cc(Cl)cc(OC)c2)n1 | 83.3% (inactive) |
| CCCCCCCOc1cccc(/C=C2\N=C3SCCCN3C2=O)c1 | 111% (inactive) |
| Cn1cnc([N+](=O)[O-])c1S(=O)(=O)Oc1ccccc1 | 6.29% (active) |
| CCN(CC)c1cc(C)c(Cc2c(OC)ccc3ccccc23)cc1C | 102% (inactive) |

tested on: MOLT-4 leukemia; assay: as above; settings: 10 µM unless noted

| Compound | growth |
| --- | --- |
| O=C(c1ccccc1)C1OC1C(=O)c1ccccc1 (stereo not drawn) | 45.6% (inactive) |
| CC(C)=CC[C@@H]1CC2(CC=C(C)C)C(=O)C(OC3(C(=O)c4ccccc4)C(=O)C4(CC=C(C)C)C[C@@H](CC=C(C)C)C(C)(C)C(CC=C(C)C)(C4=O)C3=O)(C(=O)c3ccccc3)C(=O)C(CC=C(C)C)(C2=O)C1(C)C (stereo partly drawn) | -11.9% (active) |
| CCCCc1nc(Cl)c(C2CC(c3ccc(S(N)(=O)=O)cc3)=NN2c2ccc(C#N)cc2)[nH]1 (stereo not drawn) | 76.1% (inactive) |
| COc1cc(Cl)cc(-c2nn(C(=O)NCCN3CCOCC3)cc2-c2ccncc2)c1 | 74.2% (inactive) |
| O=[N+]([O-])c1ccc(N=Nc2c(NNc3ccc([N+](=O)[O-])cn3)cc(S(=O)(=O)O)c3ccccc23)nc1 | 70.9% (inactive) |
| NC(=S)N1N=C(c2ccc(Cl)cc2)CC1c1cc2ccccc2[nH]c1=O (stereo not drawn) | 72.5% (inactive) |
| NC(=O)N/N=C\c1ccc([N+](=O)[O-])o1 | 103% (inactive) |
| Cc1cc(N)cc(C)c1-c1c(Br)cc(N)cc1Br | 35.1% (inactive) |
| O=C1CCCN1C1CCN2CCCc3cccc1c32 (stereo not drawn) | 78.9% (inactive) |
| CCCCCCCCCCCCCCCC1=NCCN1 | -27.3% (active) |
| C=CCCCCOc1cccc(/C=C2\N=C3SCCCN3C2=O)c1 | 96.9% (inactive) |
| CC(CN1CCN(CC(C)Nc2ccnc3cc(Cl)ccc23)CC1)Nc1ccnc2cc(Cl)ccc12 (stereo not drawn) | 4.88% (active) |
| CCN1CCN(Cc2ccc(NC(=O)Nc3ccc(-n4ccc5c(NC(=O)c6ccccc6)nccc54)cc3)cc2C(F)(F)F)CC1 | -32.8% (active) |
| N/C(=N\OC(=O)c1ccccc1)C(Cc1ccccc1)C(=O)NOC(=O)c1ccccc1 (stereo not drawn) | 35.2% (inactive) |
| C=CCN(CC#N)CC=C | 102% (inactive) |
| CCSc1cnnc2ccccc12 | 89.7% (inactive) |
| CCN1C(=O)N(CC)C2C1NN=c1s/c(=C\c3ccc(Br)cc3)c(=O)n12 (stereo not drawn) | 12.6% (inactive) |
| OC(COCc1ccccc1)COCc1ccccc1 | 96.4% (inactive) |
| N#CCCn1cnc2c(N)ncnc21 | 92.1% (inactive) |

| Compound | growth |
| --- | --- |
| CCOC(=O)Nc1ccc2nc(Sc3ccc(Cl)cc3)sc2c1 | 37.8% (inactive) |
| O=C(O)CSc1ccc(NCc2oc(CO)cc(=O)c2O)cc1 | 88.3% (inactive) |
| COc1cccc(N2CCN(c3ncnc4cc[nH]c34)CC2)c1 | 29.6% (inactive) |
| CCCCc1nc(Cl)c(C2CC(c3ccc(S(N)(=O)=O)cc3)=NN2c2cc(Cl)cc(Cl)c2)[nH]1 (stereo not drawn) | 12.3% (inactive) |
| CS(=O)(=O)c1ccc(Cl)c([N+](=O)[O-])c1 | 53.2% (inactive) |
| CC(C)CC(=O)C(CCc1ccccn1)C(C)C (stereo not drawn) | 108% (inactive) |
| CC(C)c1ccc(-c2cnc3nonc3n2)cc1 | -12.1% (active) |
| Cc1ccc(Nc2cc(Cl)c([N+](=O)[O-])cc2[N+](=O)[O-])cc1 | 10.3% (inactive) |
| COc1cc2c(=O)n(CCCN(C)C)c3c4cc[nH]c4ncc3c2cc1OC | -6.64% (active) |
| COc1cc(C2CC(c3ccc(C)cc3)=NN2C=O)ccc1Oc1nc2c(c(=O)n(C)c(=O)n2C)n1C (stereo not drawn) | 67.2% (inactive) |
| CC(C)CCSc1nc(-c2ccc(F)cc2)c(C#N)c(N2CCCCC2)n1 | 70% (inactive) |
| FC(F)(F)c1nn[nH]n1 | 101% (inactive) |
| CCN(CC)CCNC(=O)n1cc(-c2ccncc2)c(-c2cc(Cl)cc(OC)c2)n1 | 82.1% (inactive) |
| CS(=O)(=O)c1ccc(C(=O)Nc2ccc(Cl)c(-c3ccccn3)c2)c(Cl)c1 | 11.5% (inactive) |
| CCOC(=O)c1cc(N)nc2ccccc12 | 100% (inactive) |
| CCCCCCCOc1cccc(/C=C2\N=C3SCCCN3C2=O)c1 | 100% (inactive) |
| Cn1cnc([N+](=O)[O-])c1S(=O)(=O)Oc1ccccc1 | 76.5% (inactive) |
| Cc1c(C(=O)CCl)c(=O)n(-c2ccccc2)n1C | 24.8% (inactive) |
| CCN(CC)c1cc(C)c(Cc2c(OC)ccc3ccccc23)cc1C | 79.7% (inactive) |
